Measurements: PubChem BioAssay AID485313 (National Center for Advancing Translational Sciences (NCATS), 2010)
In all, about 320,000 compounds went through this assay and about 7,600 (2.4%) were called active. Not shown: some 3% with an inconclusive outcome. The sample as a whole holds a higher share of actives than the screen did. Unmarked numbers belong to inactive results. Calls come from the whole dose curve; as a rule, active = well fitted activation curve with a large enough effect; inconclusive = small, poorly fitted or top-dose-only effect; inactive = no such curve, though single readings can be large or run the other way.

assay: qHTS Assay for NPC1 Promoter Activators; conditions: Huh7 NPC1 promoter luciferase reporter, 24 h; series mostly up to 9.22 µM; activation: at the top concentration; note: nearly all actives have a fitted effect of over 60% in size; for activation: % of control where 0% means no effect
Description: NIH Chemical Genomics Center [NCGC] NIH Molecular Libraries Probe Production centers Network [MLPCN] MLPCN Grant: MH089375-01A1 Assay Submitter (PI): Yiannis A. Ioannou NCGC Assay Overview: Niemann Pick Type C (NPC) is a rare neurodegenerative lipidosis that is characterized by lipid storage in the endosomal/lysosomal system. Treatment modalities for this devastating disease are currently non-existent due to the severe obstacles associated with accessing the central nervous system with proteins or genes. The majority of mutations causing NPC disease are missense mutations that are distributed throughout the length of the NPC1 protein, with the most prevalent being the I1061T allele. Although NPC1 mutant proteins may be functional, they are typically trapped in the ER due to misfolding. […] We have developed and optimized a cell based luciferase reporter assay in 1536 well format for the identification of up-regulators of the mutant NPC1 promoter.
The NPC1 promoter is cloned in front of the luciferase reporter gene, therefore NPC promoter activation results in luciferase expression. Frozen stock of the NPC1 promoter transfected Huh7 cells were obtained from the laboratory of Dr. Yiannis Ioannou (The Mount Sinai School of Medicine, New York, NY). Cells were propagated and maintained at NCGC in medium containing RPMI-1640 supplemented with 10% FBS, 2mM L-glutamine, and 50ug/ml penicillin/streptomycin. Cells were harvested in and plated for assays in OP-MEM I reduced-serum medium supplemented with 10% FBS. The Amplite luciferase reporter gene assay kit was purchased from ABD Bioquest and prepared/stored according to manufacturers recommendations. qHTS Assay Setup: 1.#Dispensed 5ul of Huh7 cells stably expressing NPC1-luciferase at a density of 1500 cells per well 1536-well plates. 2.#Incubate cells at 37C, 5% CO2, and 95% humidity for 2 hours. 3.#Transferred 23nl per well of compound in DMSO solution. 4.#Incubated at 37C, 5% CO2, and 95% humidity for 24 hours. 5.#Dispensed 3ul per well of Amplite reagent(ABD Bioquest) per well. 6.#Incubate at ambient for 10 minutes. 7.#Read using the luminescence protocol on the ViewLux plate reader (Perkin Elmer).
Potency is the fitted concentration of half-maximal effect.

Row | Compound | Potency | activation
1 | O=C(NCc1cccnc1)c1cccc(-c2cc3ccccc3oc2=O)c1 |  | 9.51%
2 | O=C(c1ccc2nc(N3CCOCC3)sc2c1)N1CCN(c2ccc(Cl)cc2)CC1 |  | 2.53%
3 | O=C1c2ccccc2C(=O)N1Cc1cc(-c2ccccc2Cl)no1 |  | -3.22%
4 | CCNc1nc(-c2cc3ccccc3o2)cs1 | 2820 nM (active) | 
5 | Cc1ccnc(NC(=O)CCCOc2ccccc2)c1 |  | -5.09%
6 | COc1cccc(COc2ccc(N(C)S(=O)(=O)c3ccccc3)cc2)c1 |  | -2.05%
7 | CCCNC(=O)c1c(Cl)cnn1-c1ccc(C)cc1 | 2510 nM (active) | 
8 | CC(=O)Nc1cccc(C(=O)OCC(=O)c2ccc3c(c2)OCO3)c1 | 316 nM (active) | 
9 | Nc1c(N(CCCO)C(=O)C2CCCC2)c(=O)[nH]c(=O)n1Cc1ccccc1 |  | 0.384%
10 | CC(OC(=O)/C=C/c1ccccc1)C(=O)Nc1ccc(C(N)=O)cc1 (configuration not stated) |  | -2.06%
11 | O=C1C=C(c2cc(C(F)(F)F)cc(C(F)(F)F)c2)C[C@@H](c2ccc3c(c2)OCO3)C1 |  | -0.428%
12 | C=C(C)C(=O)Nc1cccc(C2=NOC3(C2)C[C@H](C(N)=O)N(C(=O)C(c2ccccc2)c2ccccc2)C3)c1 (some centres not stated) |  | -5.61%
13 | CCCC(=O)Nc1nc2ccc(NC(=O)c3c(F)c(F)c(OC)c(F)c3F)cc2s1 |  | -27.8%
14 | COc1cc2c(cc1OC)CN(C(C)C(=O)Nc1cccc(S(=O)(=O)N3CCOCC3)c1)CC2 (configuration not stated) |  | -0.418%
15 | O=C(Nc1ccc(Br)cn1)c1ccc([N+](=O)[O-])o1 |  | -17.1%
16 | COc1ccc(OC)c(CN2CCN(C(=O)CNC(=O)c3cc(C)cc(C)c3)CC2)c1 |  | 3.16%
17 | O=C(NCCOc1ccccc1)c1ccccc1 | 631 nM (active) | 
18 | O=C(/C=C/c1ccco1)Nc1ccc(Oc2ccccc2)cc1 | 3980 nM (active) | 
19 | C1=C(CCNc2ncnc3c2cnn3-c2ccccc2)CCCC1 | 1780 nM (active) | 
20 | O=[N+]([O-])c1cc(S(=O)(=O)NCCc2ccccn2)ccc1Cl |  | -0.0808%
21 | CC(C)n1c(COc2ccccc2)nc2ccccc21 |  | 5.01%
22 | CC(C)C(=O)Nc1cccc(C(=O)Nc2ccc3c(c2)OCO3)c1 | 2820 nM (active) | 
23 | COc1ccc(Oc2c(Cl)cnn(-c3ccccc3)c2=O)cc1 |  | -8.11%
24 | C=CCn1c(C)cc(C2=NNC(=NCC)SC2)c1C |  | -28.2%
25 | CCOC(=O)c1c(C)[nH]c(C(=O)OCC(=O)c2ccc(OC)cc2OC)c1C |  | -10.1%
26 | COc1ccc(S(=O)(=O)N2CCN(CC(=O)NCC3(N4CCOCC4)CCCCC3)CC2)cc1 |  | -1.5%

Row | Compound | Potency | activation
27 | CCOc1ccc(NC(=O)CN(C)C(=O)Cc2sc(C)nc2-c2ccc(F)cc2)cc1OCC |  | -4.47%
28 | O=C(c1ccc(Cl)c(S(=O)(=O)N2CCCCCC2)c1)N1CCN(c2ccc(O)cc2)CC1 |  | -2.16%
29 | CN(CC(=O)Nc1ccc(F)c(F)c1F)C(=O)C1CC(=O)N(C2CCCC2)C1 (configuration not stated) |  | 0.171%
30 | COc1ccc(OCCCC(=O)NCCc2ccccc2)cc1 |  | 0.654%
31 | O=C(COC(=O)c1ccc2c(c1)OCCO2)NCc1ccccc1 |  | 3.85%
32 | COc1ccccc1NC(=O)COC(=O)COc1ccccc1F |  | 0.971%
33 | Cc1ccccc1-c1cc(C(=O)NCc2cccs2)n(CC2CC(c3cccnc3)=NO2)n1 (configuration not stated) |  | 15.3%
34 | O=C(COC(=O)C1CC2CCCC(C1)C2=O)NC(=O)c1ccccc1 (configuration not stated) |  | 1.55%
35 | Cc1ccccc1N/N=C/c1ccc(N2CCOCC2)cc1 | 3160 nM (active) | 
36 | CC1(C)O[C@@H]2[C@H](O1)[C@@H](COS(=O)(=O)O)O[C@H]2n1cnc2c(=O)[nH]cnc21 |  | 0.178%
37 | O=C(COC(=O)c1ccncc1)c1ccccc1 |  | 7.21%
38 | O=C(COC(=O)c1ccc2ncsc2c1)Nc1ccc(Cl)cc1 |  | 1.42% [at 1.84 µM]
39 | COc1ccc(OCc2cccc(C(=O)N3CCCC3)c2)cc1 | 447 nM (active) | 
40 | COc1ccc(-c2c(-c3cc(OC)cc(OC)c3)n(C)c3ccc(-c4ccn[nH]4)cc23)cc1 |  | -5.11%
41 | CCc1nc(Nc2ccc(NC(C)=O)cc2)c2oc3ccccc3c2n1 |  | 4.77%
42 | COc1ccc(CCNC(=O)COC(=O)C2CC2C)cc1 (configuration not stated) |  | -0.82%
43 | CCOc1ccc(C(C)NC(=O)CN2C(=O)NC3(CCCCC3)C2=O)cc1OCC (configuration not stated) |  | -3.59%
44 | CC(C)C(=O)Nc1c(O)c2ccccc2[nH]c1=O |  | 0.926%
45 | Cn1c(-c2ccc(F)cc2)cc2onc(-c3ccccc3Cl)c2c1=O | 1580 nM (active) | 
46 | CCOC(=O)c1ccc(NC(=S)Nc2cc(C)cc(C)n2)cc1 |  | -5.29%
47 | CCCCOC(=O)c1[nH]c(C)c(C(=O)OC)c1C | 2820 nM (active) | 
48 | O=C(Nc1ccc2c(c1)OCO2)c1ccc(N2C(=O)c3ccccc3C2=O)cc1 |  | 3.6%
49 | O=C(CN1CCN(c2ccccn2)CC1)N1CCc2ccccc21 |  | -0.609%
50 | COc1ccc(S(=O)(=O)N2CCOCC2)cc1NC(=O)CSc1cc(C)ccc1C |  | 0.43%
51 | NC(=O)c1ccsc1NC(=O)COC(=O)COc1ccc(C=O)cc1 |  | -1.72%
52 | COc1ccc(CSc2nnnn2-c2ccc(O)cc2)cc1F |  | -1.66%
